Experimental data from PubChem BioAssay (Tox21).
Several values for one entry are separate records, joined by “and”; a condition that tells them apart may be missing. Identical values can stand only once. Records with an inconclusive call do not appear. A call without a number means that no potency is given here. Unmarked numbers belong to inactive results. Activity calls are given as the source filed them. The call rests on the fitted dose curve; in most records, active means well fitted curve in the direction sought with a large enough effect in the repeat runs; inconclusive means weak or mixed curves; inactive means no such curve, though single readings can be large; an effect the other way counts as inactive or inconclusive.

test: qHTS RealTime-Glo MT Cell Viability Assay in HepG2 cells - 8 hour (AID 1224873); conditions: RealTime-Glo luminescence; series mostly up to 76.8 µM; viability change, negative = cytotoxic: at the top concentration; further: nearly all actives have a fitted effect of over 55% in size
Procedure, shortened: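 HepG2 cells mixed with RealTime-Glo MT reagents (NanoLuc plus cell-permeant prosubstrate) were seeded at 600 cells/well, incubated 5 h at 37 C/5% CO2, then pinned with compounds in DMSO; nonlytic luminescence tracked viability during 40 h treatment.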

Structure (SMILES) | Potency | viability change, negative = cytotoxic
COC(=O)CCCCC(=O)OC | inactive | 
O=C(NCC1CCCCN1)c1cc(OCC(F)(F)F)ccc1OCC(F)(F)F (centres undefined) | inactive | 
CCCCCNCCCCC | inactive | 
OB(O)O | inactive | 
C=C(C)CC(C)(C)C | inactive | 
O=[N+]([O-])c1cc(C(F)(F)F)ccc1Cl | inactive | 
CCCCCCC(=O)O | inactive | 
CC(=O)OC/C=C(\C)CCC=C(C)C | inactive | 
OC[C@H]1O[C@@H](Oc2ccc(O)cc2)[C@H](O)[C@@H](O)[C@@H]1O | inactive | 
CC1(C)C(=O)N(Cl)C(=O)N1Cl | inactive | 
CC(=O)c1nccs1 | inactive | 
COc1ccc2cc3[n+](cc2c1OC)CCc1cc2c(cc1-3)OCO2 |  | -17.8% [at 35.3 µM]
CC(O)CNCC(C)O (centres undefined) | inactive | 
Cc1ccccc1Cl | inactive | 
CO[Si](CCCNCCN)(OC)OC | inactive | 
Oc1ccc(Cc2ccccc2O)cc1 | inactive | 
CCCN(CCC)C(=O)SCC | inactive | 
CS(=O)(=O)c1ccc(Cl)cc1 | inactive | 
CC[N+](CC)(CC(=O)Nc1c(C)cccc1C)Cc1ccccc1 | inactive | 

Structure (SMILES) | Potency | viability change, negative = cytotoxic
COc1ccc([C@@H]2CC(=O)c3c(O)cc(O[C@@H]4O[C@H](CO[C@@H]5O[C@@H](C)[C@H](O)[C@@H](O)[C@H]5O)[C@@H](O)[C@H](O)[C@H]4O)cc3O2)cc1OC | inactive | 
C1CCCNCC1 | inactive | 
NC(=O)NC(N)=O | inactive | 
O=[N+]([O-])c1ccccc1C(F)(F)F | inactive | 
CC(=O)OC(C)(C)C1CC=C(C)CC1 (centres undefined) | inactive | 
CCCCCCCC(=O)O | inactive | 
CC(COCC(C)OC(=O)c1ccccc1)OC(=O)c1ccccc1 (centres undefined) | inactive | 
Cc1ccncc1 | inactive | 
COc1c(Cl)ccc(Cl)c1C(=O)O | inactive | 
CN=C(NC#N)NCCSCc1nc[nH]c1C | inactive | 
OCC(O)CS (centres undefined) | inactive | 
CCOC(=O)CC(=O)OCC | inactive | 
COC(=O)/C=C\C(=O)OC | inactive | 
CC1=CC(=O)CC(C)(C)C1 | inactive | 
CC(=O)CC(=O)N(C)C | inactive | 
O=c1n(CCCN2CCN(c3cccc(Cl)c3)CC2)nc2ccccn12 | inactive | 
N#CCC(=O)O | inactive | 
NC(=O)c1ncn([C@@H]2O[C@H](CO)[C@@H](O)[C@H]2O)n1 | inactive | 
c1cnc2c(c1)ccc1cccnc12 | inactive | 

test: qHTS RealTime-Glo MT Cell Viability Assay in HEK293 cells - 40 hour (AID 1224874); conditions: RealTime-Glo luminescence; max response: hits give low values; further: nearly all actives have a fitted effect of over 50% in size; further: potency means the concentration at half of the fitted maximal effect
Procedure, shortened: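 HEK293 + NanoLuc + prosubstrate, 600 cells/well; 5 h, 37 C/5% CO2; compound 23 nL in DMSO by pintool; 37 C; luminescence read at 0, 8, 16, 24, 32 and 40 h time points.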

Structure (SMILES) | max response | Potency
COC(=O)CCCCC(=O)OC | 6.2% and 1.04% | 
CCCCCNCCCCC | 4.14% and 0.383% | 
OB(O)O | 1.85% and 3.92% | 
C=C(C)CC(C)(C)C | 7.8% and -7.58% | 
O=[N+]([O-])c1cc(C(F)(F)F)ccc1Cl | -1.22% and -0.472% | 
CCCCCCC(=O)O | 0.822% and 2.88% | 
OC[C@H]1O[C@@H](Oc2ccc(O)cc2)[C@H](O)[C@@H](O)[C@@H]1O | 3.45% and 3.98% | 
CC1(C)C(=O)N(Cl)C(=O)N1Cl | 1.41% and 7.94% | 
CC(=O)c1nccs1 | 1.39% and 3.29% | 
Cc1ccccc1Cl | 1.86% | 
CO[Si](CCCNCCN)(OC)OC | 4.43% and -18.7% | 
CCCN(CCC)C(=O)SCC | 1.3% and 0.597% | 
COc1ccc([C@@H]2CC(=O)c3c(O)cc(O[C@@H]4O[C@H](CO[C@@H]5O[C@@H](C)[C@H](O)[C@@H](O)[C@H]5O)[C@@H](O)[C@H](O)[C@H]4O)cc3O2)cc1OC | 14.9% and 7.9% | 
C1CCCNCC1 | 6.44% and 0.666% | 
NC(=O)NC(N)=O | 1.11% and 4.69% | 
O=[N+]([O-])c1ccccc1C(F)(F)F | 3.79% and 8.48% | 
CC(=O)OC(C)(C)C1CC=C(C)CC1 (centres undefined) | 3.8% and -15.5% | 
CCCCCCCC(=O)O | 3.06% and 7% | 
OCC(O)CS (centres undefined) | 14.9% and 3.08% | 
COC(=O)/C=C\C(=O)OC | 12.2% and 10.6% | 
CC1=CC(=O)CC(C)(C)C1 | 9.76% | 
CC(=O)CC(=O)N(C)C | 0.701% and 6.53% | 
O=c1n(CCCN2CCN(c3cccc(Cl)c3)CC2)nc2ccccn12 |  | 13.8 µM (active) and 9.52 µM (active)
N#CCC(=O)O | -0.419% and 10.1% | 
NC(=O)c1ncn([C@@H]2O[C@H](CO)[C@@H](O)[C@H]2O)n1 | 2.04% | 
c1cnc2c(c1)ccc1cccnc12 |  | 3.12 µM (active) and 7.76 µM (active) and 6.92 µM (active)
